Results: PubChem BioAssay AID651610 (Broad Institute, 2012)
The campaign covered roughly 360,000 compounds. About 3,900 (1.1%) were called active. Only a selection was taken, and actives are over-represented in it overall. Unmarked numbers belong to inactive results.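 How the source made its calls: active means mean replicate inhibition score of at least 50 and every replicate individually at or above 50; inconclusive means only one of the two criteria met; inactive means mean below 50 and not all replicates reaching 50.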

Experiment: blockers of JRFL envelope-mediated fusion – HeLa-JRFL effector, CEM21 target cells, luciferase, primary screen (AID 651610);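 further: 0% = plate neutral controls and 100% = maraviroc near 300 nM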
Settings: HeLa-JRFL Env/CEM21 cell fusion, hits give high values; at 16.7 µM unless noted
In the case of `C[C@@H]1CN([C@@H](C)CO)C(=O)c2cc(NC(=O)C3CCCCC3)ccc2O[C@@H](C)CCCCO[C@H]1CN(C)C(=O)CCC(F)(F)F`, the inhibition is reported as 7.33%. With `C[C@@H]1CN([C@@H](C)CO)C(=O)c2cc(NS(=O)(=O)c3ccccc3)ccc2O[C@@H](C)CCCCO[C@H]1CN(C)S(=O)(=O)c1cccs1` the inhibition was -25.8%. With `CO[C@@H]1CN(C)C(=O)c2cc(NS(=O)(=O)c3ccc(C)cc3)ccc2OC[C@H](C)N(C(=O)NC(C)C)C[C@@H]1C` the inhibition was 64.3% (active). Work on `C[C@H]1CN([C@@H](C)CO)C(=O)c2cc(NC(=O)Nc3cccc4ccccc34)ccc2O[C@@H]1CN(C)C` yielded an inhibition of 3.97%. `CCCNC(=O)Nc1ccc2c(c1)C(=O)N(C)C[C@H](OC)[C@@H](C)CN(C)[C@@H](C)CO2` gave an inhibition of 18.7%. `C[C@H]1CCCCO[C@@H](CN(C)C(=O)c2ccccc2)[C@@H](C)CN([C@@H](C)CO)C(=O)c2cc(NS(=O)(=O)c3ccccc3)ccc2O1` gave an inhibition of -27.7%. Work on `C[C@@H]1CCCCO[C@@H](CN(C)C(=O)CCC(F)(F)F)[C@H](C)CN([C@@H](C)CO)C(=O)c2cc(NC(=O)CCCN(C)C)ccc2O1` yielded an inhibition of -15.3%. With `C[C@H](CO)N1C[C@H](C)[C@@H](CN(C)S(=O)(=O)c2cccc(F)c2)OCc2ccccc2-c2c(n(C)c3ccccc23)C1=O` the inhibition was 56% (active). In the case of `C[C@@H]1CN([C@@H](C)CO)C(=O)c2cccc(NC(=O)c3ccc(-c4nccs4)cc3)c2O[C@H]1CN(C)Cc1ccc(Cl)c(Cl)c1`, the inhibition is reported as 38.1%. Compound `C[C@@H]1CN([C@H](C)CO)C(=O)c2ccccc2-c2ccccc2CO[C@H]1CN(C)S(=O)(=O)c1ccsc1` has an inhibition of 15.4%. With `C[C@@H]1CCCCO[C@@H](CN(C)Cc2ccc(C(=O)O)cc2)[C@@H](C)CN([C@@H](C)CO)C(=O)c2cc(NC(=O)Nc3ccc(C(F)(F)F)cc3)ccc2O1` the inhibition was -4.94%. In the case of `COC(=O)[C@@]12C[C@@H](CC(=O)NCc3cccc(C(F)(F)F)c3)C(=O)N(Cc3ccco3)C1=CCC(C)(C)C2`, the inhibition is reported as 74.9% [at 12.3 µM] (active). Work on `C[C@H]1CN([C@@H](C)CO)C(=O)Cc2cc(NC(=O)C3CC3)ccc2O[C@@H]1CN(C)C(=O)NC1CCCCC1` yielded an inhibition of 2.31%. `O=C(NCc1ccccn1)[C@@H]1[C@@H](CO)[C@@H]2Cn3c(ccc(/C=C/c4ccccc4)c3=O)[C@H]1N2CC1CC1` gave an inhibition of -8.79%. Compound `Cc1noc(C)c1NC(=O)N(C)C[C@@H]1Oc2ccc(NS(=O)(=O)c3ccc(F)cc3)cc2CC(=O)N([C@@H](C)CO)C[C@H]1C` has an inhibition of -12%. `N#C[C@@H]1[C@@H](c2ccc(-c3ccccc3F)cc2)[C@@H](CO)N1C(=O)C1CC1` gave an inhibition of -18.6%. `C[C@@H]1CN([C@@H](C)CO)C(=O)c2cc(NS(C)(=O)=O)ccc2O[C@@H](C)CCCCO[C@@H]1CN(C)S(=O)(=O)c1cn(C)cn1` showed an inhibition of -12%. Compound `COc1cccc(C(=O)Nc2ccc3c(c2)C(=O)N(C)[C@@H]2CC[C@H](CC(=O)NCCCN4CCOCC4)O[C@H]2CO3)c1` has an inhibition of -4.21%. `C[C@H](CO)N1C[C@H](C)[C@@H](CN(C)S(=O)(=O)c2cn(C)cn2)OCCCC[C@H](C)Oc2ccc(NC(=O)Cc3ccccc3)cc2C1=O` gave an inhibition of -9.54%. `CN1C(=O)c2cc(NC(=O)Cc3cccs3)ccc2OC[C@@H]2O[C@@H](CC(=O)N[C@@H]3CCN(Cc4ccccc4)C3)CC[C@H]21` gave an inhibition of -14%. `C[C@@H]1CN([C@@H](C)CO)C(=O)c2cc(NC(=O)C3CCCCC3)ccc2O[C@@H](C)CCCCO[C@H]1CN(C)C(=O)Nc1ccc2c(c1)OCO2` gave an inhibition of -19.1%. For `COc1ccccc1S(=O)(=O)N(C)C[C@@H]1Oc2cc(C#CCC3CCCC3)ccc2S(=O)(=O)N([C@H](C)CO)C[C@H]1C`, the inhibition was 34.8%. With `C[C@H](CO)N1C[C@H](C)[C@H](CN(C)S(=O)(=O)c2cccs2)Oc2ccc(NS(=O)(=O)c3ccc(Cl)cc3)cc2CC1=O` the inhibition was 55.2% (active). `C[C@H](O)C#Cc1ccc2c(c1)O[C@@H](CN(C)CC1CCCC1)[C@H](C)CN([C@@H](C)CO)S2(=O)=O` gave an inhibition of -37.3%. For `C[C@@H]1CN([C@@H](C)CO)C(=O)c2cc(NC(=O)c3ccncc3)ccc2O[C@@H]1CN(C)Cc1ccncc1`, the inhibition was 85.6% (active). `COc1ccc2c3c(n(C)c2c1)[C@@H](CO)N(C(=O)Nc1cccc(F)c1)CC31CCN(Cc2nccs2)CC1` gave an inhibition of 23.1%. For `CC(C)NC(=O)Nc1ccc2c(c1)CC(=O)N([C@@H](C)CO)C[C@@H](C)[C@@H](CN(C)S(=O)(=O)c1ccccc1)O2`, the inhibition was 4.16%.
